# Data taken from PubChem BioAssay AID434970 (Sanford-Burnham Center for Chemical Genomics, 2010).
# In all, about 11,000 compounds went through this assay and about 310 (2.8%) were called active. This is one part of a sample in which actives are shown more often than they occur. Cut-off read from the data, not from the text of the source: active = activity change below about -85%; inactive = the rest.
# System: intestinal alkaline phosphatase [Mus musculus]
# Experiment: activators of mouse IAP, confirmation, biochemical, luminescence, single concentration (AID 434970)
# Conditions: purified mouse IAP, CDP-Star luminescence, 30 min, at 10 µM; activation factor: measured here: IAP activation factor, stronger effect = higher value; activity change, negative = activation: stronger effect = lower value
SMILES,activation factor,"activity change, negative = activation"
COc1ccc(S(=O)(=O)Nc2ccccc2)cc1OC,0.947,5.35% (inactive)
COc1ccc(C2/C=C\CN(C(=O)OCC3c4ccccc4-c4ccccc43)CC(=O)N2Cc2cccc(F)c2)cc1 (stereo not given),1.1,-10.4% (inactive)
COc1ccc2[nH]c3c(N4CC(C)OC(C)C4)ncnc3c2c1 (stereo not given),1.17,-17.4% (inactive)
CCc1cc(Cn2nc(-c3ccccc3)cc2C(=O)NCc2ccc(C)cc2)on1,1.7,-69.7% (inactive)
Cc1onc(-c2ccccc2)c1NC(=O)Nc1ccc(OC(F)F)cc1,1.48,-47.9% (inactive)
COc1ccc(N2CCN(C(=O)Nc3cccc(C(F)(F)F)c3)CC2)cc1,1.14,-14.2% (inactive)
COc1cccc(NC(=S)NCCN2CCOCC2)c1,1.08,-8.4% (inactive)
CCc1ccccc1NC1=NCC(=O)N1Cc1ccccc1,1,-0.1% (inactive)
S=C(NCCNCc1ccccc1)NC1CCCCC1,1.18,-18% (inactive)
CCN(CC)S(=O)(=O)c1cccc(-c2nnc(SCC(=O)c3cc(C)n(C)c3C)o2)c1,0.772,22.8% (inactive)
O=C(Nc1c(-c2ccccc2)nc2sccn12)c1ccccc1,0.907,9.25% (inactive)
COCCC(=O)N(Cc1ccc2c(c1)OCO2)C(C(=O)NC1CCCCC1)c1ccncc1 (stereo not given),0.912,8.8% (inactive)
CCC(=O)N1c2ccccc2NC2=C(C(=O)CCC2)C1c1ccc(N(C)C)cc1 (stereo not given),1.18,-18.3% (inactive)
FC(F)Sc1ccc(NC(=S)NC2CCC(NC(=S)Nc3ccc(SC(F)F)cc3)CC2)cc1 (stereo not given),2.35,-135% (active)
CCCCCCCCCCCC(=O)NC(C(=O)OCC)C(O)c1cccc([N+](=O)[O-])c1 (stereo not given),1.03,-2.65% (inactive)
Cc1cc(C)cc(NC(=O)Nc2ccccc2N2CCCCC2)c1,2.12,-112% (active)
CC(C)n1cc(CN2CCC(C(=O)Nc3cccc(-c4cccc(Cl)c4)c3)CC2)cn1,3.97,-297% (active)
Cc1ccc2c(c1)nnn2C1CCN(S(C)(=O)=O)CC1,0.904,9.55% (inactive)
COc1ccc2c(CC(=O)OCC(=O)N3CCc4ccccc43)coc2c1,0.935,6.5% (inactive)
Cc1ccc(Cn2nc(C)c(NC(=O)C3CC3)c2C)cc1,1.06,-6.3% (inactive)
O=C(NCc1ccccc1)NC1CC2CCC(C1)N2Cc1ccco1 (stereo not given),1.08,-7.85% (inactive)
CCn1nc(C(=O)Nc2cccc(C(F)(F)F)c2)c(Cl)c1Cl,0.952,4.85% (inactive)
OC[C@@H]1[C@@H](c2ccc(Cl)cc2)C(c2cccc(Cl)c2)=NN1c1ccccc1,2.2,-120% (active)
C[C@H](CO)N1C[C@H](C)[C@H](CN(C)S(=O)(=O)c2ccccc2)Oc2ccc(NC(=O)NC3CCCCC3)cc2CC1=O,1.71,-71.4% (inactive)
CSc1ccccc1NC(=O)Nc1ccc(F)c(Cl)c1,1.83,-83.2% (inactive)

SMILES,activation factor,"activity change, negative = activation"
c1ccc(NC2=NCCCCS2)cc1,1.06,-5.6% (inactive)
COC(=O)[C@H](CCSC)NC(=O)Cn1cnc(C(=O)Nc2ccc(C)c(C)c2)n1,0.956,4.35% (inactive)
CCn1nnnc1SCC(=O)Nc1ccc2c(c1)OCO2,0.992,0.8% (inactive)
CN1CCN(S(=O)(=O)c2ccc(SCCOc3ccccc3)nc2)CC1,0.96,4% (inactive)
CC(=O)c1cccc(NC(=O)CCNS(=O)(=O)c2cccc(C(C)=O)c2)c1,0.929,7.05% (inactive)
O=C(Nc1cccc(-c2cccc(F)c2)c1)C1CCN(Cc2ccc(CO)o2)CC1,1.64,-64.3% (inactive)
CCOC(=O)C1CCN(CCC(=O)Nc2ccccc2Cl)CC1,0.996,0.35% (inactive)
OC[C@@H]1[C@@H](c2ccccc2)C(c2ccc(F)cc2)=NN1c1ccccc1,1.65,-64.5% (inactive)
CC1CCN(C(c2cccs2)c2nnnn2Cc2ccccc2)CC1 (stereo not given),0.984,1.65% (inactive)
CC(NC(=O)Nc1ccc(Cl)cc1)c1ccccc1 (stereo not given),2.11,-111% (active)
Cc1cc(NC(=O)CCC(=O)N(Cc2ccco2)C(C)(C)C(=O)NC2CCCCC2)no1,1.05,-5.25% (inactive)
C=CCNc1nc(Nc2ccc(OC)cc2)nc(OC)n1,0.992,0.8% (inactive)
NC(=O)C1CCN(CC(=O)Nc2ccccn2)CC1,0.922,7.8% (inactive)
O=C(c1cc(NC(=O)C23CC4CC(CC(C4)C2)C3)cc(NC(=O)C23CC4CC(CC(C4)C2)C3)c1)N1CCCCC1,2.06,-106% (active)
COc1ccc2c(c1)[nH]c1c(=O)n(CCc3cnc[nH]3)cnc12,1.02,-1.9% (inactive)
COc1cccc(-c2csc(NC(=O)Nc3ccccc3)n2)c1,2.11,-111% (active)
Cc1ccccc1NC(=S)NCCC(c1ccccc1)c1ccccc1,1.96,-96% (active)
O=C1c2ccccc2[C@@H]2C[C@@H](O)[C@H](Nc3cccc(Cl)n3)CCN12,1.01,-0.85% (inactive)
O=C(NCCCn1ccnc1)Nc1cccc(Cl)c1,1.23,-23.4% (inactive)
Cn1c(=O)cc(SCC(=O)Nc2cccnc2)c2ccccc21,0.952,4.8% (inactive)
O=C(NCCOc1ccccc1F)Nc1ccc(Br)cc1,1.46,-45.9% (inactive)
Cc1ccc2c(c1)N(CCC(=O)NCc1cccs1)C(=O)C(C)O2 (stereo not given),1.03,-2.7% (inactive)
O=C(C[C@H]1C[C@H](C(=O)N2CCCCC2)[C@@]2(CCc3ccccc3)c3[nH]c4ccc(Cl)cc4c3CCN2C1=O)NCc1cccc(C(F)(F)F)c1,1.15,-15% (inactive)
CCCCN1CC[C@@H]2C=CC[C@H](C(=O)OC)[C@@H]2C1=O,0.952,4.85% (inactive)
C=C(C)Cn1c(=O)c2c(nc3n2CCN3c2cccc(Cl)c2C)n(C)c1=O,0.924,7.6% (inactive)
